Source: PMC7862700, “An all-to-all approach to the identification of sequence-specific readers for epigenetic DNA modifications on cytosine”

Experiments:
Assay in all cases: DAPPL (digital affinity profiling via proximity ligation, sequencing); 10 mM Tris-HCl pH 7.5, 50 mM NaCl, 1 mM DTT, 4% glycerol, room temperature, 30 min; GST-TFs on glutathione beads, 16-mer random dsDNA library, 0.1% formaldehyde crosslink after washing; high values mean tight binding
[1] = biological target: T1, FLI1 (Homo sapiens, UniProt Q01543 1-452); settings: protein: recombinant; tags: N-terminal GST; dsDNA, one strand shown
T1 sequence: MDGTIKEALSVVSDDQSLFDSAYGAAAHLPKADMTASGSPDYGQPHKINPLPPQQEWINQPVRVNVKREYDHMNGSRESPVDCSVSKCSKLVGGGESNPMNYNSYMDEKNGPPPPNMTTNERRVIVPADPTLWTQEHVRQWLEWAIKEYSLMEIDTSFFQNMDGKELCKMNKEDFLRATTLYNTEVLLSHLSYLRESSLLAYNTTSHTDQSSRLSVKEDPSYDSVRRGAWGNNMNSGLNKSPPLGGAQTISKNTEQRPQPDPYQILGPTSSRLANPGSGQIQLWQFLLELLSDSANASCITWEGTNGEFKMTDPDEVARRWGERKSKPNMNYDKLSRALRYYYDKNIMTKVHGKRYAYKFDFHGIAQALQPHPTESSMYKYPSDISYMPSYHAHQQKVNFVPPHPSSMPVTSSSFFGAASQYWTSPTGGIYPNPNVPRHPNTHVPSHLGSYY
Method in brief: (§1)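 Binding signal is given per hexamer as its read frequency for a factor divided by its frequency in the tag-only sample. GST-fused human transcription factors were expressed in yeast, captured on glutathione beads, barcoded with DNA and pooled with that sample, then incubated with 200 nmole of a 16-mer random double-stranded DNA library in Tris/NaCl/DTT/glycerol buffer for 30 min at room temperature. The pools were then washed, crosslinked, proximity-ligated, amplified by PCR and sequenced on an Illumina NextSeq500.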

[2] = biological target: T2, ELK1 (Homo sapiens, UniProt P19419 1-428); settings: protein: recombinant; tags: N-terminal GST; dsDNA, one strand shown
T2 sequence: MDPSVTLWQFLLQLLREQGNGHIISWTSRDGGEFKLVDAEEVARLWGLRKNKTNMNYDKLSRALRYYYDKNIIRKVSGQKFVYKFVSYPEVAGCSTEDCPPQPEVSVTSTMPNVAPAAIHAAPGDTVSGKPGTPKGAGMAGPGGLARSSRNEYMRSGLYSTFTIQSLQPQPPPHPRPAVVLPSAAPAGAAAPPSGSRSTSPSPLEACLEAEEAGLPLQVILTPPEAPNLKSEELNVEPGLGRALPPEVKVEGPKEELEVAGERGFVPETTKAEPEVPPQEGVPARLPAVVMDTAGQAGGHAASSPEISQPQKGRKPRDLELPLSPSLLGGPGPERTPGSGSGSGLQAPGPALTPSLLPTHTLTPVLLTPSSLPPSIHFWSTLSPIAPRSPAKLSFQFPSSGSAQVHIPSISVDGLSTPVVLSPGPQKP
Method in brief: as §1

[3] = biological target: T3, GABPA (Homo sapiens, UniProt Q06546 1-454); settings: protein: recombinant; tags: N-terminal GST; dsDNA, one strand shown
T3 sequence: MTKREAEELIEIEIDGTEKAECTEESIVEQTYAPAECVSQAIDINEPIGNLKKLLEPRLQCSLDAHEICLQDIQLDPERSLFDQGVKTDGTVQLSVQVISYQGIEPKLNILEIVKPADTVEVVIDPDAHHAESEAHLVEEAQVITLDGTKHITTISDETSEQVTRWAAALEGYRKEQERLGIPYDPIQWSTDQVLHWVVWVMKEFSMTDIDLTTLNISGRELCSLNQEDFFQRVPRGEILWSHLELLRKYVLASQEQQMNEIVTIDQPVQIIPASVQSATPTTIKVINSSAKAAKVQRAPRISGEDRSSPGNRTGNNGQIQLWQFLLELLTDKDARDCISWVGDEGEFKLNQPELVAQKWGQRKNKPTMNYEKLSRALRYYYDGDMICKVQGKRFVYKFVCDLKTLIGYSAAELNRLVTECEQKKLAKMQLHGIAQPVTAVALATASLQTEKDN
Method in brief: as §1

[4] = biological target: T4, ERG (Homo sapiens, UniProt P11308 1-479); settings: protein: recombinant; tags: N-terminal GST; dsDNA, one strand shown
T4 sequence: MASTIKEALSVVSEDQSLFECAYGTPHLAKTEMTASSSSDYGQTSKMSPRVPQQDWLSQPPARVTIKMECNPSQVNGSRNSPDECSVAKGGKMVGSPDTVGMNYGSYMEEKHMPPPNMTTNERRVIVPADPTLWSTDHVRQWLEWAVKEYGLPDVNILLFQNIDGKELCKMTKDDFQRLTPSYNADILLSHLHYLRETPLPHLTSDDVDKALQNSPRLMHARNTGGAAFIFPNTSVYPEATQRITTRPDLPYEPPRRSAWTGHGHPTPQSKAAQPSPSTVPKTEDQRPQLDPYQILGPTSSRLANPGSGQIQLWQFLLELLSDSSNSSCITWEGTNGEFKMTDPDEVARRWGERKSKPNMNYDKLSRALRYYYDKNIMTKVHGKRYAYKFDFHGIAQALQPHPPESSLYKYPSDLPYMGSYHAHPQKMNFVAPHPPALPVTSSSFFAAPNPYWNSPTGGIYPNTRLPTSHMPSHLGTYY
Method in brief: as §1

[5] = biological target: ELF1 (Homo sapiens, UniProt P32519 1-619); settings: protein: recombinant; tags: N-terminal GST; dsDNA, one strand shown
ELF1, sequence (P32519 whole entry): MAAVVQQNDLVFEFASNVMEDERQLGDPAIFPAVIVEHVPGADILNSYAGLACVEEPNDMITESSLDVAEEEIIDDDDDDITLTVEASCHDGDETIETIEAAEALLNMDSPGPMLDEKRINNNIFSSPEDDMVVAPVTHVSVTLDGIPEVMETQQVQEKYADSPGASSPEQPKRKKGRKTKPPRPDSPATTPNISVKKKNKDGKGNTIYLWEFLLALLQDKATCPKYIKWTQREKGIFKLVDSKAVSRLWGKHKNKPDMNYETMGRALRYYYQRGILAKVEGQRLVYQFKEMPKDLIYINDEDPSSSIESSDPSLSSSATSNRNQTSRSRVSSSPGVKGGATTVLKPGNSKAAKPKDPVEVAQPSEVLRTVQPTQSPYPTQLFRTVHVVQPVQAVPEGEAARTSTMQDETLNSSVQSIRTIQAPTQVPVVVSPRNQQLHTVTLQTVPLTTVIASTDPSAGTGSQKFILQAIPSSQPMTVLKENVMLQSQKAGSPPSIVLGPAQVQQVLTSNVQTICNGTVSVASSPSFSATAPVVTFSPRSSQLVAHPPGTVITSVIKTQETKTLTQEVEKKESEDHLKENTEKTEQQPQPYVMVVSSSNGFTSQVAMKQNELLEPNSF
Method in brief: as §1

[6] = biological target: T5, EHF (Homo sapiens, UniProt Q9NZC4 1-300); settings: protein: recombinant; tags: N-terminal GST; dsDNA, one strand shown
T5 sequence: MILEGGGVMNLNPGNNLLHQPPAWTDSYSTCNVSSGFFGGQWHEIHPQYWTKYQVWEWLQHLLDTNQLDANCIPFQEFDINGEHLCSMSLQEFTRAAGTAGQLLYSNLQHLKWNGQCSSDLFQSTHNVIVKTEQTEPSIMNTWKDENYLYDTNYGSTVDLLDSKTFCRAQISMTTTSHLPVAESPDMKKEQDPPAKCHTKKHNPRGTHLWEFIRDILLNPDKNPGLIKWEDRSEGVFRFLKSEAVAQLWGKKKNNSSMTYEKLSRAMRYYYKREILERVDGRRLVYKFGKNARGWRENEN
Method in brief: as §1

[7] = biological target: SPI1 (Homo sapiens, UniProt P17947 1-270); settings: protein: recombinant; tags: N-terminal GST; dsDNA, one strand shown
Method in brief: as §1

[8] = biological target: SPIB (Homo sapiens, UniProt Q01892 1-262); settings: protein: recombinant; tags: N-terminal GST; dsDNA, one strand shown
SPIB, sequence (Q01892 whole entry): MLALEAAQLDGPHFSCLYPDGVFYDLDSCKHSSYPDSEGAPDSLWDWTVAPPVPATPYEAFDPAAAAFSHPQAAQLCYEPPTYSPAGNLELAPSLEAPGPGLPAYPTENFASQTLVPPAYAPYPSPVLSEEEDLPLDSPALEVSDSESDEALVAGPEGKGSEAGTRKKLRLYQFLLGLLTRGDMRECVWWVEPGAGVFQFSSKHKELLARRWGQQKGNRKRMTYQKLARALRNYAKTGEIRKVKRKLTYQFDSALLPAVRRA
Method in brief: as §1

[9] = biological target: T6, ELK3 (Homo sapiens, UniProt P41970 1-407); settings: protein: recombinant; tags: N-terminal GST; dsDNA, one strand shown
T6 sequence: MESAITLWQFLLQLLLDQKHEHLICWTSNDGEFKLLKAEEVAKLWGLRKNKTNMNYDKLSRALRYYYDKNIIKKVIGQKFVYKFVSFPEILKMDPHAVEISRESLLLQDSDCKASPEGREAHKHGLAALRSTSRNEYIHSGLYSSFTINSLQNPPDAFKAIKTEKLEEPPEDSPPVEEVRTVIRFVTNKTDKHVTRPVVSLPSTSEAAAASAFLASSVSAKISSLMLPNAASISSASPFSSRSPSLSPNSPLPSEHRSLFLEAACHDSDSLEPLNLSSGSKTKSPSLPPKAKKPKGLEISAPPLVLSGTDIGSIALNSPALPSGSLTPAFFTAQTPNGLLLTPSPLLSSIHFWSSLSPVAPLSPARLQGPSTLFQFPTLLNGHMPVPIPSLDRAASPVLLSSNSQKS
Method in brief: as §1

[10] = biological target: T7, FEV (Homo sapiens, UniProt Q99581 1-238); settings: protein: recombinant; tags: N-terminal GST; dsDNA, one strand shown
T7 sequence: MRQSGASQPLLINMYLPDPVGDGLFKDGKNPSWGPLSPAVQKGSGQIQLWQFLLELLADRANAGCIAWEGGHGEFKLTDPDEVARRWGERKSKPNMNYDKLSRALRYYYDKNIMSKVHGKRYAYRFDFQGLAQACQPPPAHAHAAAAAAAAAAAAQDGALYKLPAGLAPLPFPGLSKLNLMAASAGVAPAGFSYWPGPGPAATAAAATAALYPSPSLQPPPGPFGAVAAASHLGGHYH
Method in brief: as §1

[11] = biological target: ETV5 (Homo sapiens, UniProt P41161 1-510); settings: protein: recombinant; tags: N-terminal GST; dsDNA, one strand shown
ETV5, sequence (P41161 whole entry): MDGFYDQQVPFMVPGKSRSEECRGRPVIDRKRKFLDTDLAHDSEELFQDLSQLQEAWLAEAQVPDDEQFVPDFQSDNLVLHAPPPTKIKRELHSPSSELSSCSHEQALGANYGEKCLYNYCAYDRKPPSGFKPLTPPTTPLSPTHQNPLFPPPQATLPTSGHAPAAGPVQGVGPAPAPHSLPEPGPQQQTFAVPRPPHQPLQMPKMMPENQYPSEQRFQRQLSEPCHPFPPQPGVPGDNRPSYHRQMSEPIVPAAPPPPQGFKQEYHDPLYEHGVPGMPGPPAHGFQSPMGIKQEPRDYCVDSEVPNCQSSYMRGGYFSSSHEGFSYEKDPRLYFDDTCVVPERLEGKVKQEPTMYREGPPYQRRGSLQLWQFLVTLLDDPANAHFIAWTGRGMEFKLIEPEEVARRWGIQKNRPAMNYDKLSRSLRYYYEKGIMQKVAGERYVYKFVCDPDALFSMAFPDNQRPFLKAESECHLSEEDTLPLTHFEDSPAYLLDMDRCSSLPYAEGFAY
Method in brief: as §1

[12] = biological target: HSF1 (Homo sapiens, UniProt Q00613 1-529); settings: protein: recombinant; tags: N-terminal GST; chain copies: 3; dsDNA, one strand shown
HSF1, sequence (Q00613 whole entry): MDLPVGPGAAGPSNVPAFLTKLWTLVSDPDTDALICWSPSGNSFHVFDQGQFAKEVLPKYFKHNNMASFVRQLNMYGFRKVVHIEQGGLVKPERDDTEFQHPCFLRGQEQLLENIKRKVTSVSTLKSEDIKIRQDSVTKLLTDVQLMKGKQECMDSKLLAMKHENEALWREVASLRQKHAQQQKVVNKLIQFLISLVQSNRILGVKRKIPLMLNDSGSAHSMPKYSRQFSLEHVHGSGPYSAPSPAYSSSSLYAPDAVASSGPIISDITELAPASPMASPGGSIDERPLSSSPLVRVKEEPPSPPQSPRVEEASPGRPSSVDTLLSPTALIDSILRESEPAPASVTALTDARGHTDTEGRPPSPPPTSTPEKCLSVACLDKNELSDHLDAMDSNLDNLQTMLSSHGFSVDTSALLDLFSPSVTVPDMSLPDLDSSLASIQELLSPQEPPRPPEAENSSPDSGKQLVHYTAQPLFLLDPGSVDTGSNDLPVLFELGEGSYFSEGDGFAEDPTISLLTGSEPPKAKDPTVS
Method in brief: as §1

[13] = biological target: T8, SPIC (Homo sapiens, UniProt Q8N5J4 1-248); settings: protein: recombinant; tags: N-terminal GST; dsDNA, one strand shown
T8 sequence: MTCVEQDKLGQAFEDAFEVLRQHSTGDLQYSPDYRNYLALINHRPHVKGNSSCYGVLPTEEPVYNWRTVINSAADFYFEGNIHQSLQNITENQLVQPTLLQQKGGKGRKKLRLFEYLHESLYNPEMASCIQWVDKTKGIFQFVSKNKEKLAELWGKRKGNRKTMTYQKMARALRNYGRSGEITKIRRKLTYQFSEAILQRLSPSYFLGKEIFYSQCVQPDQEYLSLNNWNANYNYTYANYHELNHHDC
Method in brief: as §1

[14] = biological target: ELF4 (Homo sapiens, UniProt Q99607 1-663); settings: protein: recombinant; tags: N-terminal GST; dsDNA, one strand shown
ELF4, sequence (Q99607 whole entry): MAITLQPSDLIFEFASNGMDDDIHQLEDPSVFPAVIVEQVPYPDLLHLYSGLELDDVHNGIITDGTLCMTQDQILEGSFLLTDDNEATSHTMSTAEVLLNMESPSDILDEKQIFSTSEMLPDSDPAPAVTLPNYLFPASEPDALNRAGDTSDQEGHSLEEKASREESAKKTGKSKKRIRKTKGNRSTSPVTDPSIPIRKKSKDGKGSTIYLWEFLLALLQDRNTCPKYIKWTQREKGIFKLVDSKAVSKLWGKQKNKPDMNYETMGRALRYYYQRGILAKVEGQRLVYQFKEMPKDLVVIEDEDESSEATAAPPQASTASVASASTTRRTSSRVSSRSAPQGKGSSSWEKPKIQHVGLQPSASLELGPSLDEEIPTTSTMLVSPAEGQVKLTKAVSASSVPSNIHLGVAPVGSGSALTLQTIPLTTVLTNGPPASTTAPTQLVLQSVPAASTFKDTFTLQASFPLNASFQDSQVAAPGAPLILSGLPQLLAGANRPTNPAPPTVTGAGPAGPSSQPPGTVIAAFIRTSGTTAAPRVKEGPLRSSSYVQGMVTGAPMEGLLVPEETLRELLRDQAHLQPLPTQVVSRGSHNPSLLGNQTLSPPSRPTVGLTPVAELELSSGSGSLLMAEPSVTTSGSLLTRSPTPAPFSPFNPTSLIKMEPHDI
Method in brief: as §1

[15] = biological target: T9, ELK4 (Homo sapiens, UniProt P28324-2 1-405); settings: protein: recombinant; tags: N-terminal GST; dsDNA, one strand shown
T9 sequence: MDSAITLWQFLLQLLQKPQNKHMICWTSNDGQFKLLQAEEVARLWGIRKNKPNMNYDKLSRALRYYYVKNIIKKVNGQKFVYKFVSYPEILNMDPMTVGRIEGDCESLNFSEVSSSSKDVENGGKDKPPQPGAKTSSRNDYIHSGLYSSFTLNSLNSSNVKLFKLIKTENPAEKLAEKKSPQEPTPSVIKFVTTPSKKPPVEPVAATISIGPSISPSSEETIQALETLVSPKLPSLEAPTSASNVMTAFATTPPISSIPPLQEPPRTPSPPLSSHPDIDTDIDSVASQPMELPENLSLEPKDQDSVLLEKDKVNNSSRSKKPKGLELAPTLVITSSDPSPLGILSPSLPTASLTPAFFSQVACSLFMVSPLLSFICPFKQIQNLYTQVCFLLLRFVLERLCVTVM
Method in brief: as §1

[16] = biological target: T10, ETV2 (Homo sapiens, UniProt O00321 1-342); settings: protein: recombinant; tags: N-terminal GST; dsDNA, one strand shown
T10 sequence: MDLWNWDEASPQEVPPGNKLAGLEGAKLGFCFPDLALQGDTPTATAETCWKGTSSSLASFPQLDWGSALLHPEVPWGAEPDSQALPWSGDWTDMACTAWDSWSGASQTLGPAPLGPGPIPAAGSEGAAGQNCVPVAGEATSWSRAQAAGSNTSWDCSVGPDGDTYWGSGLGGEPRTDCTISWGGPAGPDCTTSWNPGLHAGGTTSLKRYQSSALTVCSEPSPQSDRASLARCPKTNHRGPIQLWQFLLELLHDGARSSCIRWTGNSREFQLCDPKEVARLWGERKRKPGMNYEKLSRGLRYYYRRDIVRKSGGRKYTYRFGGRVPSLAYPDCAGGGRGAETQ
Method in brief: as §1

[17] = biological target: T11, ELF3 (Homo sapiens, UniProt P78545 1-371); settings: protein: recombinant; tags: N-terminal GST; dsDNA, one strand shown
T11 sequence: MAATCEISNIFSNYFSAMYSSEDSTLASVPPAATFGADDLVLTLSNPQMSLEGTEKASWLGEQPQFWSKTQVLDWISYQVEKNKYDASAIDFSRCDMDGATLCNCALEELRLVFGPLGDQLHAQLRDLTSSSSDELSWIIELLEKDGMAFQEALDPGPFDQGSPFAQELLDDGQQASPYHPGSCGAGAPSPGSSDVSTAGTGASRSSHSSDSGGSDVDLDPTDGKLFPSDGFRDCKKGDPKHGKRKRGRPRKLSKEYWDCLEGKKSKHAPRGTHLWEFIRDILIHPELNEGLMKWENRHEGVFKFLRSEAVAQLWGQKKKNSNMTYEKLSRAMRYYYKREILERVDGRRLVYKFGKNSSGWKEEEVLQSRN
Method in brief: as §1

[18] = biological target: CRX (Homo sapiens, UniProt O43186 1-299); settings: protein: recombinant; tags: N-terminal GST; dsDNA, one strand shown
CRX, sequence (O43186 whole entry): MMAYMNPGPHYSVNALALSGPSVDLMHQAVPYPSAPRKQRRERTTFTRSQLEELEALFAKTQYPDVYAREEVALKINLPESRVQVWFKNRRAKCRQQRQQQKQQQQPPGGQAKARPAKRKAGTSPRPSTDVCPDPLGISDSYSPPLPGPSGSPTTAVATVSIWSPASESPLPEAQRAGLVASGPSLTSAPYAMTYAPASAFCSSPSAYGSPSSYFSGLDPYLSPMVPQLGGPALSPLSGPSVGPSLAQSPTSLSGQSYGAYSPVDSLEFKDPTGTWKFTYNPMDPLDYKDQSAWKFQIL
Method in brief: as §1

[19] = biological target: ETV1 (Homo sapiens, UniProt P50549 1-477); settings: protein: recombinant; tags: N-terminal GST; dsDNA, one strand shown
ETV1, sequence (P50549 whole entry): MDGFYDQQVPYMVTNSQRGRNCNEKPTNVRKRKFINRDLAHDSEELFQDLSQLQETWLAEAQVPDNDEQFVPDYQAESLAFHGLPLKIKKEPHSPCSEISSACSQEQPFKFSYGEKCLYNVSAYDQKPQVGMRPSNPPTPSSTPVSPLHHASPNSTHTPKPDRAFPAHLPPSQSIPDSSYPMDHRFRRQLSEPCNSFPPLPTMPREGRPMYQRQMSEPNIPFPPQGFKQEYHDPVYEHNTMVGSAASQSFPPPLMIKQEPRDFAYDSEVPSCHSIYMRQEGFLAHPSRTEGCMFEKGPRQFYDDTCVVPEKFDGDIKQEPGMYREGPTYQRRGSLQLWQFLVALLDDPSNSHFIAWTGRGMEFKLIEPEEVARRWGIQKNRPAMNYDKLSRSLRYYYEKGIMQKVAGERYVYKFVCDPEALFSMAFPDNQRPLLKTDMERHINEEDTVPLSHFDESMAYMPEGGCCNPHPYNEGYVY
Method in brief: as §1

CTAATT
binding signal [1]: 1.35 fold enrichment (6-mer frequency, TF over GST control)
binding signal [2]: 1.2 fold enrichment (6-mer frequency, TF over GST control)
binding signal [3]: 1.33 fold enrichment (6-mer frequency, TF over GST control)
binding signal [4]: 1.36 fold enrichment (6-mer frequency, TF over GST control)
binding signal [5]: 1.43 fold enrichment (6-mer frequency, TF over GST control)
binding signal [6]: 1.33 fold enrichment (6-mer frequency, TF over GST control)
binding signal [7]: 1.3 fold enrichment (6-mer frequency, TF over GST control)
binding signal [8]: 1.37 fold enrichment (6-mer frequency, TF over GST control)
binding signal [9]: 1.4 fold enrichment (6-mer frequency, TF over GST control)
binding signal [10]: 1.35 fold enrichment (6-mer frequency, TF over GST control)
binding signal [11]: 1.28 fold enrichment (6-mer frequency, TF over GST control)
binding signal [12]: 1.47 fold enrichment (6-mer frequency, TF over GST control)
binding signal [13]: 1.46 fold enrichment (6-mer frequency, TF over GST control)
binding signal [14]: 1.38 fold enrichment (6-mer frequency, TF over GST control)
binding signal [15]: 1.27 fold enrichment (6-mer frequency, TF over GST control)
binding signal [16]: 1.57 fold enrichment (6-mer frequency, TF over GST control)
binding signal [17]: 1.48 fold enrichment (6-mer frequency, TF over GST control)
binding signal [18]: 2.09 fold enrichment (6-mer frequency, TF over GST control)
binding signal [19]: 1.26 fold enrichment (6-mer frequency, TF over GST control)
